# Bioassay records (PubChem)
# Only some compounds are listed: those with a hit (about 11% of all), similar ones and a draw of the others.
# PNC assembly inh – perinucleolar compartment assembly inhibition; PC3M PTB-GFP, PNC prevalence imaging, 16 h; stronger effect = lower value; activity change (PNC), negative = inhibition, % at 10 µM; hit rate 3.1% among 140,000;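 active = readout at or below -70, meaning at least 70% loss of cells showing the perinucleolar compartment, a nuclear body marking cancer cells; inconclusive = readout between -30 and a set limit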;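 also: plate controls were DMSO wells for no effect and camptothecin positive control wells for full effect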
#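 Read-out is percentage of cells bearing a perinucleolar compartment, from automated 20x imaging of fixed, Hoechst-stained PC3M PTB-GFP cells. Cells were seeded 4 h, then exposed 16 h to compound (23 nl of library stock) in duplicate plates.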
# HPGD block – inhibitors of human 15-hydroxyprostaglandin dehydrogenase (HPGD); P15428; purified HPGD, NADH fluorescence kinetic, PGE2 substrate; Potency, µM, for the others: top-dose activity change, negative = inhibition, most hits filed as inhibitors; hit rate 4.3% among 150,000; AID 894; also: potency is read from the fitted curve at half-maximal effect
#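 20 nM HPGD preincubated 15 min at room temperature with compound in 50 mM Tris-HCl pH 8, 0.01% Tween 20. Started with 1 mM NAD+ and 30 uM prostaglandin E2; NADH fluorescence (360/450 nm) read 5 times over 30-s intervals, last minus first.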
# ALDH1A1 block – ALDH1A1 (human) enzyme inhibition | Potency, µM (series often up to 75.3 µM), without a hit: at the top dose activity, negative = inhibition, usual class: inhibitors | hit rate 7.3% among 220,000 | Purified ALDH1A1, NADH fluorescence, propionaldehyde substrate | AID 1030;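 also: potency is read from the fitted curve at half-maximal effect; plate controls were no enzyme wells and a reference inhibitor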
# Target sequence (P00352 whole entry, looked up): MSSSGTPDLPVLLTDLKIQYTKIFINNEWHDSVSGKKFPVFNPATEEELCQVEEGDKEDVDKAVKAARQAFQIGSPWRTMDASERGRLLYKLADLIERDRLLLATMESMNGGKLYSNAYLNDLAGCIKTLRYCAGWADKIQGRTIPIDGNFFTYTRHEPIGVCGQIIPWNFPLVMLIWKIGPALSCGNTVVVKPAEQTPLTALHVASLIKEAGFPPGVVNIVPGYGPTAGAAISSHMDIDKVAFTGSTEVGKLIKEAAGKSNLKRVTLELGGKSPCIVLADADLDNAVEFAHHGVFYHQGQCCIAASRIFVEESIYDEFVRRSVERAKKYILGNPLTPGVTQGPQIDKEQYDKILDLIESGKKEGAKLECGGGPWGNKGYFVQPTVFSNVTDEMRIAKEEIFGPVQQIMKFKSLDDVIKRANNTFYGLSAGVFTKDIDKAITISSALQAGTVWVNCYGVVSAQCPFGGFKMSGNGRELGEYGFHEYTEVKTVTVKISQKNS
# Numbers without * were called inactive; ? = inconclusive; . = not tested or not shown; [ ] = remark or other dose. Unless noted, calls follow the shape of the dose curve; as a rule, active = well fitted inhibition curve with a large enough effect (not every such curve was filed as active); inconclusive = small, poorly fitted or top-dose-only effect, or another doubt; inactive = no such curve, though single readings can be large or run the other way. Unless noted, % is scaled to controls: 0 for no effect and ±100 for the full control effect.
SMILES,PNC assembly inh,HPGD block,ALDH1A1 block
CCN1C(=O)[C@H]2[C@@H]3[C@H](O)C=CC(=O)[C@H]3CC[C@H]2C1=O,.,.,3.2µM*
Cc1nn2c(nc(N3CCCCC3)c3ccccc32)c1C=O,?,?,-6%
O=C(CN(CC1CCCO1)C(=O)CNS(=O)(=O)c1ccc(Cl)cc1)NCC1CCCO1 (stereo not drawn),-8,-6%,0%
O=C1CS/C(=N/N=C/c2ccccc2OS(=O)(=O)c2ccccc2)N1,?,-19%,-14%
COc1ccc(-c2nc(C)sc2CC(=O)O)cc1,-100*,-17%,4%
Cc1nc(CSc2nnc(N)s2)cs1,.,.,-1%
CCN(CC(=O)Nc1ccc(NC(C)=O)cc1)c1ccc(C(F)(F)F)cn1,11,-20%,11%
CC1(C)NC(=O)N(CCCSc2ccc(Cl)cc2)C1=O,-18,0%,-9%
Cc1c(-c2ccccc2)[n+](=O)c2c(n1[O-])CCC2,163,-3%,16%
CCCCSc1nnc(-c2ccccc2N)c(=O)[nH]1,?,-10%,1.6µM*
Cc1cc(C(=O)NCc2cccnc2)cs1,14,-3%,-7%
C/C(=N\NC(=O)c1ccc(CN(C)S(=O)(=O)c2ccc(C)cc2)cc1)c1ccc(OC(F)F)cc1,5,.,25µM*
COc1cccc(C(=O)Nc2nnc(-c3cccs3)s2)c1,24,?,?
CC(C)CCn1cnc2c(oc3nc4c(cc32)CCCC4)c1=O,.,.,3.2µM*
Cc1nn(-c2ccccc2)c2c1C(O)n1c(nc3ccccc31)S2 (stereo not drawn),?,-10%,-6%
CC(C)(C)c1ccc(C(=O)N2CCN(c3nc4ccccc4o3)CC2)cc1,-23,-6%,9%
CNC(=O)c1ccc(Oc2ccc(C(=O)NC)cc2)cc1,-2,2.5µM*,-12%
CC(C)c1ccc(NC(=O)c2cc(S(=O)(=O)NCC3COc4ccccc4O3)ccc2F)cc1 (stereo not drawn),-113*,-11%,?
COCCNc1c([N+](=O)[O-])c(=O)n(-c2ccccc2)c2ccccc12,20,-7%,?
CC1CCc2sc(C(=O)OCC(=O)NCc3ccc(F)cc3)cc2C1 (stereo not drawn),4,.,3%
Cc1c(CCOC(=O)c2cccc([N+](=O)[O-])c2)sc[n+]1CC(=O)c1ccccc1,.,.,5%
Cc1cc(C(F)F)n2nc(C(=O)Nc3sc4c(c3C#N)CCC4)nc2n1,36,-23%,?
CCO[C@H]1OC(C(=O)N2CCN(Cc3ccccc3)CC2)=C[C@@H](c2ccc(C(F)(F)F)cc2)[C@@H]1CCCO,.,.,4.5µM*
CS(C)(=O)=O,.,-14%,5%
Fc1ccc(COc2ccccc2C(=S)N2CCCC2)cc1,-11,8.9µM*,7.9µM*
SMILES,PNC assembly inh,HPGD block,ALDH1A1 block
Cc1cc(Br)c(NC(=O)c2c(-c3c(Cl)cccc3Cl)noc2C)c(Br)c1,.,.,10%
CC12C=C(/C=C/c3ccc(C(F)(F)F)cc3)C(C)(C1)C(c1ccc(C(F)(F)F)cc1)CC2=O (stereo not drawn),.,.,10%[13.5 µM]
CCSc1nnc(-c2ccc(C)cc2)c2ccccc12,7,-6%,-3%
ON1C(c2ccccc2C(F)(F)F)N(O)[C@H]2CCCC[C@H]21 (stereo partly drawn),53,-2%,-3%
COc1ccc(Cl)cc1NC(=O)C/C(C)=N/NC(=O)Cc1ccccc1,.,.,-4%
COc1ccc(Cn2c(SCC(=O)NCc3ccco3)nc3ccsc3c2=O)cc1,5,-6%,-2%
COc1cc2c(cc1NC(=O)COC(=O)Cn1cnc3ccccc31)oc1ccccc12,?,?,11µM*
Cc1nc2ccc(C(=O)OCc3ccccc3Br)cc2nc1C,-18,-19%,-13%
COC(=O)C(O)(CC(=O)Nc1cccc(SC)c1)C(F)(F)F (stereo not drawn),?,1%,?
O=C(Nc1ccc(N2CCCCC2)c(Cl)c1)c1ccc(N2CCOCC2)c([N+](=O)[O-])c1,32,-17%,8.9µM*
CN1/C(=C\C=C(/C#N)C(=O)Nc2ccccc2F)C(C)(C)c2ccccc21,-83*,-8%,-5%
Cc1c(C(=O)NCc2ccc3c(c2)cc(C)n3C)cccc1[N+](=O)[O-],50,1.8µM*,6%
COc1cc(-c2nnc3sc(C4CCCCC4)nn23)cc(OC)c1OC,-10,?,?
O=C(CSc1nnc2scc(-c3ccccc3)n12)NCC1CCCO1 (stereo not drawn),?,-3%,-9%
COc1ccccc1C1C2=C(CC(C)(C)CC2=O)Nc2nnnn21 (stereo not drawn),?,-12%,25µM*
C=CCn1c(C2CCCCC2)n[nH]c1=S,.,.,6%
Cc1ccc(-c2c[n+](CC(=O)N3c4ccccc4Sc4ccccc43)c3n2CCC3)cc1,?,3%,?
COc1ccc(-n2c(=S)[nH]c3cc(C(=O)Nc4ccc(OC)c(OC)c4)ccc3c2=O)cc1,17,-14%,-2%
COc1ccccc1C1C=C(c2ccc(C)cc2)Nc2nnnn21 (stereo not drawn),-8,-15%,14µM*
CCCCCOC(=O)c1ccccc1C(=O)O,?,-18%,3%
Cc1ccc(CN2C(=O)C(C)Oc3ccccc32)cc1 (stereo not drawn),.,.,7%
O=C(CSc1nc2ccc(NC(=O)CSc3nnnn3Cc3ccccc3)cc2s1)Nc1ccccc1,259,?,13µM*
COc1ccc(C(C)=O)c(Oc2nc(CN3CCOCC3)nc3scc(-c4cccs4)c23)c1,31,-14%,-12%
CC(=O)c1cc(NC(=O)c2cccc(C(F)(F)F)c2)c(=O)oc1/C=C/N(C)C,56,2%,5%
COCCSc1ccccc1C(=O)N1CCOCC1,?,-10%,-15%
SMILES,PNC assembly inh,HPGD block,ALDH1A1 block
O=c1c(/C=N/O)c(Nc2ccccc2)nc2ccccn12,10,0.56µM*,?
C#CCCCCCCCCCCCC(=O)CC(O)COC(C)=O (stereo not drawn),.,-9%,9%
COc1ccc(OC)c(NC=C2C(=O)OC(C)(C)OC2=O)c1,83,-18%,0.18µM*
CN(c1ccc(OCC(=O)OCC(=O)Nc2ccccc2)cc1)S(=O)(=O)c1ccc(F)cc1,?,-5%,2%
Cc1cc(S(=O)(=O)N2CCOCC2)ccc1F,4,-7%,-2%
CCC(Sc1nc2ccc(N)cc2s1)C(=O)Nc1nccs1 (stereo not drawn),-22,25µM*,7.9µM*
Cc1ccc(N(CC(=O)Nc2ccccc2-c2ccccc2)S(=O)(=O)c2ccccc2)c(C)c1,9,-16%,-7%
CCN(CC)S(=O)(=O)c1cccc2cc(C(=O)O)c(O)cc12,31,-4%,-9%
CN1CCN(c2ccccc2NC(=O)c2ccc(N3CCCCC3)c([N+](=O)[O-])c2)CC1,.,.,22µM*
CCOC(=O)CNC(=O)C1c2ccccc2C(=O)N(c2ccc(OC)cc2)C1c1ccc(OC)cc1 (stereo not drawn),-28,-15%,28µM*
COC(=O)NC(/C=C/c1ccccc1)[C@]1(C(C)=O)CCCC1=O (stereo partly drawn),.,.,-10%[13.5 µM]
COC(=O)c1ccc(-c2ccc(CNCC(O)c3ccccc3)o2)cc1 (stereo not drawn),?,-23%,?
Cc1cccc(NC(=S)N/N=C/c2c[nH]c3ccccc23)c1,-82*,-20%,9%
